Results on 10 compounds are retold here after PubChem BioAssay (NCATS).

Records with an inconclusive call do not appear. Activity calls are given as the source filed them. Unless noted, calls come from the whole dose curve; as a rule, active = well fitted curve in the direction sought with a large enough effect; inconclusive = small, poorly fitted or top-dose-only effect, or another doubt; inactive = no such curve, though single readings can be large; an effect the other way counts as inactive or inconclusive.

Test [1] in a line: qHTS Assay for Identification of Small Molecule Inducers of Hypoxia Response (AID 2120; active = well fitted curve in the direction sought with a large enough effect in the signal ratio, with a control signal flat, not every such curve was filed as active; the % refers to the signal ratio). Put shortly:
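HRE-bla ME-180, 2500 cells/well, 0.5% dialyzed FBS medium; cpd titration, 17 h 37 degrees C; CCF4 2.5 h RT; Ex 405, Em 460/530 ratio -> %Activity, AC50.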
Background: Quantitative high-throughput screening tests each substance at several concentrations.

A short description of test [2]: qHTS for differential inhibitors of proliferation of Plasmodium falciparum line W2 (AID 1883).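 Note: parasites grown with compound for 72 h before lysis and staining.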 Note: potency is the fitted concentration of half-maximal effect. As to conditions: Potency: Plasmodium falciparum W2 proliferation inhibition.
The nature of test [3]: qHTS for differential inhibitors of proliferation of Plasmodium falciparum line HB3 (AID 1886).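 Note: parasites grown with compound for 72 h before SYBR Green readout.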 As to conditions: Potency: Plasmodium falciparum HB3 proliferation inhibition.
Test [4] addresses Ferritin light chain (Equus caballus) (UniProt P02791). The test is described as follows: qHTS Validation Assay for Identification of Novel General Anesthetics (AID 2323). Note: series mostly up to about 77 µM. The essentials: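 Normalized fluorescence response, scaled between free 1-AMA and 1-AMA/apoferritin complex, fitted to a four-parameter Hill equation for concentration-effect values. Binding mix: 10 uM horse-spleen apoferritin, 50% saturated 1-AMA in PBS; read 380/535 nm after 10 min.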

The target in test [5] is ATP-dependent DNA helicase Q1 (Homo sapiens) (UniProt P46063). The test is described as follows: qHTS Validation Assay for Inhibitors of RecQ-Like Dna Helicase 1 (RECQ1) (AID 2353). Put shortly: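 RECQ1T1 50 nM; forked duplex (20 bp + 30-nt ss tails) 200 nM, ATP 2 mM final; pH 8.0, 2 mM MgCl2, 2.5 ug/ml poly(dI-dC); 15 min compound preincubation; discontinuous kinetic read over 2 h at RT.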
ATP-dependent DNA helicase Q1 (Homo sapiens), sequence (P46063 whole entry, looked up): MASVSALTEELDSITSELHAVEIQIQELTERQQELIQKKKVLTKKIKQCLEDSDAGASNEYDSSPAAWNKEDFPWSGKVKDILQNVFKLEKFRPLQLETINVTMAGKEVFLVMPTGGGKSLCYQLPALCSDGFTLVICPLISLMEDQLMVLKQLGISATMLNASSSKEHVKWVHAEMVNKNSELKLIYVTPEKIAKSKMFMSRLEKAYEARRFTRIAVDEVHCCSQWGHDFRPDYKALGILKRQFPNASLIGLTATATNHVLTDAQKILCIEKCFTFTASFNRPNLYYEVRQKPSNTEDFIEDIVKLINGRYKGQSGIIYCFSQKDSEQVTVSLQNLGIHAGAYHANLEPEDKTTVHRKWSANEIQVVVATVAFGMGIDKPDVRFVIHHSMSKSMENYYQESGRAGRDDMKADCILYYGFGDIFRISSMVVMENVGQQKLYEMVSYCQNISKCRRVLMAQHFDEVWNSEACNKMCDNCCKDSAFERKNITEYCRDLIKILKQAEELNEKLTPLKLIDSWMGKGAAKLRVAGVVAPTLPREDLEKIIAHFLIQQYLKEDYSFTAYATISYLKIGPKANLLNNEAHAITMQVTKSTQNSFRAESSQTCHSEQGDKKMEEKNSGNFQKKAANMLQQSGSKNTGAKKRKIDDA

The target of test [6] is Ubiquitin carboxyl-terminal hydrolase 2 (Homo sapiens) (UniProt O75604). Description: qHTS Validation Assay for Inhibitors of Ubiquitin-specific Protease USP2a Using CHOP2 as the Reporter (AID 463106). The essentials:
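Fluorescence read-out at Ex 485nm/Em 531nm after 60min RT, following addition of 25nM Ub-CHOP2 plus 25nM reporter substrate to USP2 core (10nM) pretreated 30min with compound. Data normalized to NEM full inhibition; concentration-response curves fitted.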

The target in test [7] is DNA polymerase III PolC-type (Bacillus subtilis (strain 168)) (UniProt P13267). The test is described as follows: qHTS Validation Assay for the Inhibitors of DNA Replication in Gram-Positive Bacteria (AID 485295).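 Note: reconstituted holoenzyme with PolC plus beta clamp SSB and primase; PicoGreen fluorescence of double-stranded DNA made on primed circular M13 template; series mostly up to about 57 µM.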 The essentials:
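Inhibition of DNA synthesis by the reconstituted PolC holoenzyme, monitored through PicoGreen staining of dsDNA formed from ssM13Gori, dNTPs and NTPs, with compound preincubation and room-temperature reaction.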

In test [8] the target is Tumor susceptibility gene 101 protein (Homo sapiens) (UniProt Q99816). Description: qHTS Validation Assay for Iinhibitors of HIV-1 Budding by Blocking the Interaction of PTAP/TSG101 (AID 485342; calls by dose curve). The essentials: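 Compound wells held the Tsg101 binding domain (10 uM) and a FITC-conjugated PTAP peptide (50 nM) in buffer at pH 7.5 containing 0.15 M NaCl and 0.01% Tween 20; polarization was recorded after 20 min, r.t.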
Tumor susceptibility gene 101 protein (Homo sapiens), sequence (Q99816 whole entry, looked up, the tested form may be a part): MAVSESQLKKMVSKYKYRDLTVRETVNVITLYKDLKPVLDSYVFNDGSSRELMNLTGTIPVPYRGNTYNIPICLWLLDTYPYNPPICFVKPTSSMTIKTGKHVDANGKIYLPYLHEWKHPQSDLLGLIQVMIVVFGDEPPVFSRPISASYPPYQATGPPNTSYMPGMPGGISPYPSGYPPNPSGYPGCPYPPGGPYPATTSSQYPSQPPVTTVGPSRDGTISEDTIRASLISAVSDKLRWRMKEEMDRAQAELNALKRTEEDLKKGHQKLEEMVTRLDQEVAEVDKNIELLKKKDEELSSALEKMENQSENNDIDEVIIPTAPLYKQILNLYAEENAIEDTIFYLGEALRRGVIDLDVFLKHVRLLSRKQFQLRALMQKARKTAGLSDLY

A short description of test [9]: Quantitative high throughput screen for delayed death inhibitors of the malarial parasite plastid, 96 hour incubation (AID 488745). Note: series mostly up to about 29 µM; nearly all actives have a fitted effect of over 70% in size. The essentials:
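Two-generation (96 h) exposure of luciferase-reporter P. falciparum in erythrocytes, 2% hematocrit, 0.1% parasitemia final, 37 C, 5% CO2, RPMI 1640 with 0.5% Albumax. Growth inhibition scored by reduced luminescence.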

A short description of test [10]: Quantitative high throughput screen for delayed death inhibitors of the malarial parasite plastid, 48 hour incubation (AID 488752). Note: nearly all actives have a fitted effect of over 65% in size. Note: potency is the fitted concentration of half-maximal effect. Put shortly: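 Cultures: infected erythrocytes at final 2% hematocrit and 0.1% parasitemia in Albumax-supplemented RPMI. Parasites express integrated firefly luciferase. Incubation with compound lasts 48 h before luminescent detection of remaining reporter activity.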

Test [11] deals with Thioredoxin reductase 1, cytoplasmic (Rattus norvegicus) (UniProt O89049). The test is described as follows: qHTS Assay for Substrates of Mammalian Selenoprotein Thioredoxin Reductase 1 (TrxR1) (AID 488772).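 Note: series mostly up to about 57 µM; a drop in NADPH fluorescence below the no-compound background marks a TrxR1 substrate.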 Put shortly: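 In this dual-purpose format, potential substrates are identified from the first fluorescence read after selenite addition, not from the 8-minute delta. Rat enzyme is preincubated with NADPH and then with compound at ~22 deg C.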
Thioredoxin reductase 1, cytoplasmic (Rattus norvegicus), sequence (O89049 whole entry, looked up): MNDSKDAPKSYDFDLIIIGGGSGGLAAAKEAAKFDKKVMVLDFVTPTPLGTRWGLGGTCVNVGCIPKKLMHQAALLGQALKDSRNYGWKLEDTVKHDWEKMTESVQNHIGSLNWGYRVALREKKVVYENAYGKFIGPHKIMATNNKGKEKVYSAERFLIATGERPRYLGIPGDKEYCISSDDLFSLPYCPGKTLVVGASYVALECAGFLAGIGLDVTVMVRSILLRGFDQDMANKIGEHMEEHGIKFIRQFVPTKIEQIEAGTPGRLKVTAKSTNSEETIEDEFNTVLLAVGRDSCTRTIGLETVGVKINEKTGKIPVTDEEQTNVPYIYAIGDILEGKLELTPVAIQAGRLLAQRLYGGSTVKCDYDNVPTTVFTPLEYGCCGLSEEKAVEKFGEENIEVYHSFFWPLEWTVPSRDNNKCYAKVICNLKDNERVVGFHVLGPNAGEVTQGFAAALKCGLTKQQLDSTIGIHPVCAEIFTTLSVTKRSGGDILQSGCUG

Test [12] is described as follows: qHTS for differential inhibitors of proliferation of Plasmodium falciparum line Dd2 (AID 1882).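 Note: series mostly up to about 29 µM; compound exposure of 72 h on infected erythrocytes; nearly all actives have a fitted effect of over 65% in size.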 Particulars: Potency: Plasmodium falciparum Dd2 proliferation inhibition. The essentials:
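RBC culture, 0.3% parasitemia / 2.5% Hct final; cpd added by pin tool in DMSO; 72 h, 37 C, 5% CO2; lysis buffer + SYBR Green I, o/n RT dark; FI 485/535; norm. to artemisinin 0.29 uM and DMSO.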

The nature of test [13]: qHTS Assay for Modulators of Human Peripheral Myelin Protein 22 (PMP22) Expression/Activity (AID 1967; active = well fitted curve in the direction sought with a large enough effect in the signal ratio; the % refers to the signal ratio). The essentials:
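Engineered MSC80 cells, Pmp22-promoter green and EF-alpha red luciferase reporters; 24h compound treatment at 37 °C. Concentration-response fits on green, red and ratio signals, each overlap-corrected, with %Activity normalized to untreated wells.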

Test [14] can be described thus: Cytometric Cell-Based qHTS for Inhibitors of the mTORC1 Signaling Pathway in MEF (Tsc2-/-, p53-/-) Cells (AID 2660).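 Note: Tsc2 and p53 null MEFs carrying empty vector with compound for 24 h; percent of cells above a phospho-rpS6 to PI ratio cutoff in each well; series mostly up to about 38 µM.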 Put shortly:
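Readout: Alexa-488 phospho-rpS6 (Ser235/236) intensity divided by PI intensity, thresholded against 7.5 nM rapamycin wells and reported as % positive cells. PI cell count served as the viability measure. Compound exposure was 24 hrs at 37 degree Celsius.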

The nature of test [15]: High Content Imaging Cell-Based qHTS for Inhibitors of the mTORC1 Signaling Pathway in MEF (Tsc2-/-, p53-/-) Cells (AID 2666).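 Note: percent of cells scored positive for phospho-rpS6 Ser235/236 immunostaining by imaging.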 Put shortly: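 MEF Tsc2-/- p53-/- (empty vector), DMEM/10% FBS; cpd 24 h 37 °C; PFA fix, Alexa-488 p-rpS6 S235/236 Ab, Hoechst; imaged; rapamycin-defined inhibition; % positive cells/well.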
Test [16] in a line: High Content Imaging Cell-Based qHTS for Inhibitors of the mTORC1 Signaling Pathway in MEF Cells (AID 2667).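 Note: Tsc2-/- p53-/- MEFs stably re-expressing wild-type Tsc2 exposed 24 h; series mostly up to about 38 µM.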 The essentials:
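Read-out is the share of phospho-rpS6-positive cells per well, from Hoechst-normalized Alexa-488 Ser235/236 staining imaged on IN Cell. Cells: WT Tsc2-expressing Tsc2-/-, p53-/- MEFs exposed to compound for 24 hrs.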

Test [17] in a line: Cytometry Cell-Based qHTS for Inhibitors of the mTORC1 Signaling Pathway in MEF cells (AID 2668).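 Note: Tsc2-/- p53-/- mouse embryonic fibroblasts stably re-expressing wild-type Tsc2; percent cells positive for phospho-rpS6 Ser235/236 relative to propidium iodide stain; series mostly up to about 38 µM.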 The essentials:
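In MEFs grown in DMEM + 10% FBS, a 24 hrs compound exposure preceded imaging of phospho-rpS6 Ser235/236 by laser-scanning cytometry.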

Test [18] can be described thus: Validation screen for small molecules that induce DNA re-replication in MCF 10A normal breast cells (AID 463097). Note: nearly all actives have a fitted effect of over 60% in size. Note: potency is the fitted concentration of half-maximal effect. The essentials:
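Following 48 hr compound incubation (37 C, 5% CO2), MCF 10A cells receive Hoechst for 40 min at 37 C. Nuclei are then scanned (excitation 405 nm, emission 500-530 nm) for total fluorescence intensity.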

For test [19], the target named is RecQ-like DNA helicase BLM (Homo sapiens) (UniProt P54132). Description: qHTS Validation Assay for Inhibitors of Bloom's syndrome helicase (BLM) (AID 2364). Put shortly:
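50 nM BLM preincubated 15 min at room temperature with compound in pH 8.0 Tris buffer containing 2.5 ug/ml poly(dI-dC); started with 200 nM TAMRA/BHQ-2 forked duplex and 2 mM ATP (final). Unwinding read as TAMRA fluorescence increase, two reads 2 h apart.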

The target in test [20] is ATP-dependent 6-phosphofructokinase (Trypanosoma brucei brucei) (UniProt O15648). Description: qHTS Validation Assay to Find Inhibitors of T. brucei phosphofructokinase (AID 485368). Put shortly:
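Inhibition derived from concentration-response curves of luminescence, ranked by r2, response size and curve class; the underlying reaction used 1.25 nM PFK, 0.1 mM ATP and 0.5 mM F6P, 45 min, room temperature.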

Ferritin light chain (Equus caballus), sequence (P02791 2-175 limits assumed): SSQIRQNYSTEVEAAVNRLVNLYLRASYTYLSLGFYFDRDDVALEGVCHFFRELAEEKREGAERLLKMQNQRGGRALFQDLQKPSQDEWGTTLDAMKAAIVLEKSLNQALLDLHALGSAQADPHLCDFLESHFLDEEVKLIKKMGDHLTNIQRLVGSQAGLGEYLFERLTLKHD
RecQ-like DNA helicase BLM (Homo sapiens), sequence (P54132 whole entry, looked up): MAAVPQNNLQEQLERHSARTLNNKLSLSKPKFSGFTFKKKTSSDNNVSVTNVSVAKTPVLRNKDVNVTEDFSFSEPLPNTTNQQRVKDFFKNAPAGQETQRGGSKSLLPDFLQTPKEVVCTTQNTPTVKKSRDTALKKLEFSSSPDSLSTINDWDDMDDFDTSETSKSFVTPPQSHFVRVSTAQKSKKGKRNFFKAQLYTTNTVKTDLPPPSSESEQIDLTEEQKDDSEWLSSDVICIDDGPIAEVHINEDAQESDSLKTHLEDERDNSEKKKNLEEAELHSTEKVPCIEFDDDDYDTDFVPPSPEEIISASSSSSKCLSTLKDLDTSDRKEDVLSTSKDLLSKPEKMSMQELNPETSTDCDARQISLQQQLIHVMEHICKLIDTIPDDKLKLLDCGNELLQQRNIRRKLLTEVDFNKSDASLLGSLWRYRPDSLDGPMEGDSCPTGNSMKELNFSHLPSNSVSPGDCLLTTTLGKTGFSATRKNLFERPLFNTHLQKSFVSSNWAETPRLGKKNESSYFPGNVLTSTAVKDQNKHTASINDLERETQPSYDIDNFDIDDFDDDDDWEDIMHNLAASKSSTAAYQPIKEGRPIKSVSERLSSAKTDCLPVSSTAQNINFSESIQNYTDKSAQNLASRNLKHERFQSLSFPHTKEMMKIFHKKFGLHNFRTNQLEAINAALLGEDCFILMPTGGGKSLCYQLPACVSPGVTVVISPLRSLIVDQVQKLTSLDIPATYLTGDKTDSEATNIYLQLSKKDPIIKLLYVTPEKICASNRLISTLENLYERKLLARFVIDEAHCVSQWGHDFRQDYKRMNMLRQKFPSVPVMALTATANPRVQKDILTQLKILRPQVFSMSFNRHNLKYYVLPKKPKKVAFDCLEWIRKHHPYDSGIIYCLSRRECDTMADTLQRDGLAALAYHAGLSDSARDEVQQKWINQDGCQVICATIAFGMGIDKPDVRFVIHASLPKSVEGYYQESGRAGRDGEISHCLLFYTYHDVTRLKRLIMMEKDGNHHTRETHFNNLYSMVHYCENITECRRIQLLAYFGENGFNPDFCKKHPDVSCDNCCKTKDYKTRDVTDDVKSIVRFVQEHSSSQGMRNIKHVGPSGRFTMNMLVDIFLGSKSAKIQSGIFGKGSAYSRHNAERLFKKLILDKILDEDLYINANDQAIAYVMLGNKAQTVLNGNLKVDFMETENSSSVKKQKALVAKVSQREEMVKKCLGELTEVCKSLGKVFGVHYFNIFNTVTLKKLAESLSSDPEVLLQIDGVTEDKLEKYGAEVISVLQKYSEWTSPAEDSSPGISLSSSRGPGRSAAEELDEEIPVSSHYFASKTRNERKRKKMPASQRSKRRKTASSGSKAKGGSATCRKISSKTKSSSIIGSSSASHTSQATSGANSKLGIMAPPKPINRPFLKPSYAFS
DNA polymerase III PolC-type (Bacillus subtilis (strain 168)), sequence (P13267 whole entry, looked up): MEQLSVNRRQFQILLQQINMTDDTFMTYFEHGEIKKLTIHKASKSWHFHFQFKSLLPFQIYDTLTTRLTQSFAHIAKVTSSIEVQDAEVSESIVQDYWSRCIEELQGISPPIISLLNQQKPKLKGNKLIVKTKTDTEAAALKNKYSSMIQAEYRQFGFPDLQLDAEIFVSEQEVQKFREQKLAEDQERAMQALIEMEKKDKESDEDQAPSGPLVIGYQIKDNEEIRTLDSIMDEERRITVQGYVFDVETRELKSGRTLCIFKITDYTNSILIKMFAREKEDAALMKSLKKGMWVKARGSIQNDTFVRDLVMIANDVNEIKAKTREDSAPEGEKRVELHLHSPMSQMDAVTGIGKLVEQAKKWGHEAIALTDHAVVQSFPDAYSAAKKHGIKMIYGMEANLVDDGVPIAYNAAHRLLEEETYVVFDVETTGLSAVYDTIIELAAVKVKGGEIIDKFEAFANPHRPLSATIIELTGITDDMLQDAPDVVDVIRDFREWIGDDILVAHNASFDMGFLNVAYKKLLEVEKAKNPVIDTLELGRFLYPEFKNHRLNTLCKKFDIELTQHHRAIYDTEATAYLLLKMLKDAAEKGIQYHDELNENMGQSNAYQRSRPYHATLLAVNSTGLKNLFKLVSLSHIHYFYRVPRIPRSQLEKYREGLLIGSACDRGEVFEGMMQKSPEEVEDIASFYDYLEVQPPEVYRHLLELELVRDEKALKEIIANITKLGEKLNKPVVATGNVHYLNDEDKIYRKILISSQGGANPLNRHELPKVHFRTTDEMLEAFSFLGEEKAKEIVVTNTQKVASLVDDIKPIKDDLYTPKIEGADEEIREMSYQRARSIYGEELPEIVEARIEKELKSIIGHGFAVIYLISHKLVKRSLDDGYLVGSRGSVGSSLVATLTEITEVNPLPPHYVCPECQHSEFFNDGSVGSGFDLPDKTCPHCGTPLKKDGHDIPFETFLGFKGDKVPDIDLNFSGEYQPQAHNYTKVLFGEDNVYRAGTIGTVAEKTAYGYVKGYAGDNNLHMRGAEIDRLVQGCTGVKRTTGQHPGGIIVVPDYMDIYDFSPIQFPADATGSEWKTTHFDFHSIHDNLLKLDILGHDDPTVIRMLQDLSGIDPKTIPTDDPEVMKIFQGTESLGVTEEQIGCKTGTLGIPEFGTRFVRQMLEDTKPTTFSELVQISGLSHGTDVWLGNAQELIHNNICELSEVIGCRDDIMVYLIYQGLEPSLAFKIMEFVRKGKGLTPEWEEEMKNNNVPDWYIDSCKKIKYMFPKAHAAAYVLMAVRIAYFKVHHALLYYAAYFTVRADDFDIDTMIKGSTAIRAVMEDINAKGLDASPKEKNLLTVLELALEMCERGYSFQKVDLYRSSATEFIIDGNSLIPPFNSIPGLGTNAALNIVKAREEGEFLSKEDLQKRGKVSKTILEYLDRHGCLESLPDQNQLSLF
ATP-dependent 6-phosphofructokinase (Trypanosoma brucei brucei), sequence (O15648 whole entry, looked up): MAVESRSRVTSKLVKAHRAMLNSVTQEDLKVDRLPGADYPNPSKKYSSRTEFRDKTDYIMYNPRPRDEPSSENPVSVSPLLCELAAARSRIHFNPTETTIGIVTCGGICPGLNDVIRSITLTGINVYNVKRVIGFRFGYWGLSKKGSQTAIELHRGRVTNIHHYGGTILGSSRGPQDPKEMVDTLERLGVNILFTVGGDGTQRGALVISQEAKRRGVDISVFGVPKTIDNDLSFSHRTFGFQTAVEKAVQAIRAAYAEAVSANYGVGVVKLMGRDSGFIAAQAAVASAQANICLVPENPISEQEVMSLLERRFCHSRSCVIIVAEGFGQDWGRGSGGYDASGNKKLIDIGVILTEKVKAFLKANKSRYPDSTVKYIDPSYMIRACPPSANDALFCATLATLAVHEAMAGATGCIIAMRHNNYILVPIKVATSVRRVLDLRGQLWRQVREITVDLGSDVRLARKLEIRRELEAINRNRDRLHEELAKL

`COc1ccc2cc3[n+](cc2c1OC)CCc1cc2c(cc1-3)OCO2`: in test [1], the result was inactive.

For the compound `Cc1ccc(S(=O)(=O)N[C@@H](Cc2ccccc2)C(=O)CCl)cc1`, the Potency in test [2] was 11.2 µM (active). Also, the Potency result in [3], in test [9] and in [10] was “inactive” each time. For the same compound, the outcome in test [4], in test [5], in [6], in [7], in test [8] and in test [11] was inactive.

For `Nc1nc(N)c2nc(CNc3ccc(C(=O)NC(CCC(=O)O)C(=O)O)cc3)cnc2n1` (configuration not stated), the Potency result in test [12], in test [2], in [3], in test [15], in test [17] and in test [18] was “inactive” in each case. Besides, the Potency result in test [9] and in test [10] was “inactive” in each case. Further, the compound was called inactive in test [13], in test [5], in test [14], in test [16], in [6] and in test [7]. Further, in test [8], the result was inactive.

As to `CC1=C(C(=O)O)N2C(=O)[C@@H](NC(=O)C(N)c3ccccc3)[C@H]2SC1` (some centres not stated), the Potency result in test [12], in test [2], in test [3], in test [15], in test [17] and in test [18] was “inactive” in each case. Moreover, the Potency entry in test [9] and in test [10] was “inactive” in each case. Further, the compound was called inactive in test [13], in test [4], in [5], in [16], in test [6] and in [7]. Besides, the outcome in [8] and in test [11] was inactive.

As to `OCc1ccc(-c2nn(Cc3ccccc3)c3ccccc23)o1`, the Potency in test [2] is 8.91 µM (active); in test [18] it was 12.6 µM (active). The compound was called inactive in test [4], in test [5], in test [14], in test [16], in test [6] and in [7]. In addition, the outcome in test [8] and in test [11] was inactive. The Potency entry in test [15], in test [17], in test [9] and in [10] was “inactive” throughout.

In the case of `CCCCS(=N)(=O)CCC(N)C(=O)O` (configuration not stated), the Potency result in test [12], in [3], in test [15], in test [17], in [18] and in test [20] was “inactive” in each case. In test [9], the Potency entry is “inactive”. Further, the outcome in test [13], in test [4], in test [5], in test [19], in test [14] and in test [16] was inactive. Further, the compound was called inactive in test [6], in [7], in test [8] and in test [11]. In [10], the Potency was 2.08 µM (active).

As to `CC(C)(C)NC(=O)[C@H]1CC[C@H]2[C@@H]3CC[C@H]4NC(=O)C=C[C@]4(C)[C@H]3CC[C@]12C`, the Potency entry in test [12], in test [18], in test [9] and in test [10] was “inactive” each time. Moreover, the Potency in [2] was 10 µM (active). The call in test [4] and in test [5] was inactive.

Consider `NC(=O)c1cccc(N)c1`, for which the Potency entry in test [12], in test [2], in [3], in test [15], in test [17] and in test [18] was “inactive” in each case. Besides, the Potency entry in test [9] and in test [10] was “inactive” in each case. Moreover, the call in test [4], in test [5], in test [19], in test [14], in test [16] and in test [6] was inactive. Also, the compound was classed as inactive in test [7], in test [8] and in test [11].

For the compound `O=C(O)C1CCCN(CCC=C(c2ccccc2)c2ccccc2)C1` (configuration not stated), the Potency result in [12], in test [2], in [3], in test [15], in test [17] and in test [18] was “inactive” each time. The Potency result in test [9] and in test [10] was “inactive” each time. Also, the compound was classed as inactive in test [13], in test [4], in [5], in test [19], in test [14] and in [16]. Moreover, the outcome in test [6], in [7], in test [8] and in test [11] was inactive.

As for `NC(N)=NC(N)=NCCc1ccccc1`, in test [1], the result was inactive.
